16 compounds from PubChem BioAssay (NCI) can be followed below.

Some test systems named below: T-47D breast; BT-549 breast; MDA-MB-435 melanoma; SW-620 colon; MCF7 breast; HCT-116 colon; HCC-2998 colon; KM12 colon.
Common to all, as to assay: NCI-60 one-dose screen, 48 h (100 = growth as untreated, 0 = no growth, -100 = all killed)
What all share (conditions): 10 µM unless noted

This is part of a sample that, as a whole, favours compounds with a hit. Of some 83,000 tested, about 20% had one in any assay.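 For each line, cells grew in 96-well plates with the test compound present at a single concentration for 48 hours.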 Values without a mark were called inactive. Activity calls are given as the source filed them. The calls were made as follows: active = growth percent below 10; inactive = the rest.

On to `CCN(CC)CC(=O)Nc1c(C)cc(C(=O)NN)cc1C`, for which the growth was 90.8% in the assay on T-47D breast; 117% in the assay on BT-549 breast; 101% with MDA-MB-435 melanoma; 101% in the assay with SW-620 colon; 98.3% in the assay with MCF7 breast; 102% in the assay with HCT-116 colon. The results for the growth in the assay with HCC-2998 colon and with KM12 colon were 107% and 98.9%, respectively.
As for `COc1cc(Cl)cc(-c2nn(C(=O)NCCN3CCOCC3)cc2-c2ccncc2)c1`, the growth is 57.4% with T-47D breast; 115% in the assay with BT-549 breast; 2.37% (active) with MDA-MB-435 melanoma; 57.5% in the assay on SW-620 colon; 28.1% in the assay on MCF7 breast; 51.3% in the assay on HCT-116 colon. Further, the growth with HCC-2998 colon is 88.6%; in the assay with KM12 colon it was 61.7%.
With `Clc1nnc2c3ccccc3ccn12`, the growth is 108% in the assay on T-47D breast; 97.9% in the assay on BT-549 breast; 111% in the assay with MDA-MB-435 melanoma; 96.7% in the assay on SW-620 colon; 107% with MCF7 breast; 103% in the assay with HCT-116 colon. Further, the growth with HCC-2998 colon is 115%; in the assay on KM12 colon, 109%.
For the compound `COc1ccc(/C(C)=N/NC(=O)CSc2nc3ccccc3c(=O)n2CCc2ccc(S(N)(=O)=O)cc2)cc1`, the growth in the assay with T-47D breast was 22.3%; in the assay with BT-549 breast it was 64.2%; in the assay with MDA-MB-435 melanoma, 16.7%; in the assay with SW-620 colon it was 54.6%; in the assay on MCF7 breast, 59.1%; in the assay on HCT-116 colon it was -47% (active). Besides, the results for the growth in the assay with HCC-2998 colon and in the assay on KM12 colon were 74.8% and 25.1%, respectively.
Turning to `O=[N+]([O-])c1ccc(N/N=C/c2ccccc2O)nc1`, the growth with T-47D breast was 24%; in the assay on BT-549 breast, 47.8%; in the assay with MDA-MB-435 melanoma it was 46.8%; with SW-620 colon, 52.6%; with MCF7 breast, 16.8%; in the assay with HCT-116 colon it was 22.3%. For the same compound, the figures for the growth in the assay on HCC-2998 colon and in the assay on KM12 colon were 14.7% and 27%, respectively.
On to `O=S1(=O)NCCCN1CCNc1nccc(-c2c(-c3cccc(O)c3)nc3sccn23)n1`, for which the growth in the assay on T-47D breast was 78.3%; in the assay with BT-549 breast, 86%; in the assay on MDA-MB-435 melanoma it was 24.6%; in the assay with SW-620 colon, 88%; in the assay on MCF7 breast it was 91.8%; in the assay on HCT-116 colon it was 31%. Besides, the growth in the assay on HCC-2998 colon was 108%; with KM12 colon, 102%.
As to `CC(=O)Oc1c(Cl)c(Cl)c(Cl)c(Cl)c1Cl`, the growth is 89.2% in the assay on T-47D breast; 95.4% in the assay on BT-549 breast; 102% with MDA-MB-435 melanoma; 102% in the assay on SW-620 colon; 93.8% with MCF7 breast; 99.4% with HCT-116 colon. Moreover, the growth is 94.9% with HCC-2998 colon and 103% in the assay on KM12 colon.
Turning to `O=C1/C(=C/N2N=C(c3ccc(Cl)cc3)CC2c2ccccc2O)SC(=S)N1c1cccc(C(F)(F)F)c1` (stereo not drawn), the growth in the assay with T-47D breast is 27.4%; in the assay on BT-549 breast it was 71.7%; in the assay with MDA-MB-435 melanoma it was 64.6%; with SW-620 colon it was 64.7%; in the assay with MCF7 breast, 15.7%; in the assay on HCT-116 colon, 45.5%. Further, the growth is 62.3% in the assay with HCC-2998 colon and 38% with KM12 colon.
For the compound `Fc1cc(-c2cnc3nonc3n2)c(Cl)cc1Cl`, the growth is 63.2% in the assay on T-47D breast; 99.7% in the assay with BT-549 breast; 90.1% in the assay on MDA-MB-435 melanoma; 38.7% in the assay on SW-620 colon; 69.7% in the assay with MCF7 breast; 7.65% (active) in the assay with HCT-116 colon. For the same compound, the growth is 103% with HCC-2998 colon and 88.2% with KM12 colon.
For `CC(C)CCSc1nc(Nc2ccccc2)c(C#N)c(-c2ccc(F)cc2)n1`, the growth in the assay on T-47D breast was 46.5%; in the assay on BT-549 breast, 79%; in the assay with MDA-MB-435 melanoma, 82.5%; in the assay with SW-620 colon, 46.5%; in the assay on MCF7 breast, 65.2%; in the assay with HCT-116 colon, 24%. The growth with HCC-2998 colon was 83.1%; in the assay on KM12 colon it was 84.8%.
With `COc1cccc(/C(C)=N/NC(=O)CSc2nc3ccccc3c(=O)n2CCc2ccc(S(N)(=O)=O)cc2)c1`, the growth is 40% with T-47D breast; 62.9% in the assay on BT-549 breast; 38.4% in the assay on MDA-MB-435 melanoma; 30.7% in the assay with SW-620 colon; 20.5% with MCF7 breast; -50.5% (active) with HCT-116 colon. The growth is 69.1% with HCC-2998 colon and 14% with KM12 colon.
On to `COc1ccc(-c2ccc(-c3ccc(C(=N)N)s3)s2)cc1`, for which the growth is -64% (active) with T-47D breast; -81.3% (active) in the assay with BT-549 breast; -78.1% (active) in the assay with MDA-MB-435 melanoma; -69.1% (active) with SW-620 colon; -50.1% (active) with MCF7 breast; -47.8% (active) in the assay with HCT-116 colon. The growth with HCC-2998 colon is -81% (active); in the assay on KM12 colon, -86.8% (active).
As to `CC(C)(C)c1nn(-c2ccccc2)c2c1C(=O)CSC(c1ccccc1Cl)N2` (stereo not drawn), the growth with T-47D breast was 29.3%; in the assay on BT-549 breast, 44.6%; in the assay on MDA-MB-435 melanoma, -12.4% (active); in the assay with SW-620 colon, 37.1%; in the assay on MCF7 breast, 17.1%; in the assay on HCT-116 colon, 16.2%. The values for the growth in the assay with HCC-2998 colon and with KM12 colon were 24.9% and 32.5%, respectively.
For the compound `COc1cc(NCC(O)CN(CC(C)C)CC(C)C)c2ncccc2c1` (stereo not drawn), the growth in the assay with T-47D breast was 1.96% (active); in the assay with BT-549 breast, 95.2%; with MDA-MB-435 melanoma, 107%; in the assay on SW-620 colon, 74.9%; in the assay on MCF7 breast, -25.6% (active); in the assay on HCT-116 colon, 80.2%. Moreover, the results for the growth in the assay on HCC-2998 colon and with KM12 colon were 93.6% and 96%, respectively.
As to `C=C1C[C@@]2(C)C(CC[C@]3(C)C2CC=C2C4CC(C)(C)C[C@@H](OC(=O)/C(C)=C\C)[C@]4(C(=O)O)CC[C@]23C)C(C)(C)C1=O` (stereo partly drawn), the growth in the assay on T-47D breast was -11.3% (active); in the assay on BT-549 breast, -19.7% (active); with MDA-MB-435 melanoma, -12.4% (active); in the assay with SW-620 colon, -29.1% (active); in the assay with MCF7 breast, 8.17% (active); in the assay with HCT-116 colon it was -78.5% (active). Besides, the growth is -79.9% (active) in the assay on HCC-2998 colon and 3.05% (active) with KM12 colon.
Take `O=C(Nc1cccc(N=Cc2c(O)ccc3ccccc23)c1)c1ccccc1`: the growth is 85.2% in the assay on T-47D breast; 85.3% in the assay on BT-549 breast; 101% in the assay with MDA-MB-435 melanoma; 98.6% with SW-620 colon; 86.3% in the assay with MCF7 breast; 93.9% with HCT-116 colon. Besides, the growth in the assay with HCC-2998 colon was 102%; in the assay with KM12 colon it was 95.6%.
